Source: PubChem BioAssay (The Scripps Research Institute Molecular Screening Center)
MITF inh: human MITF inhibition, primary screen | inhibition, % at 2.6 µM | O75030 | 650,000 tested, 0.91% active | AlphaScreen MITF homodimerization, bead proximity signal; in the data active means inhibition above about 50%
TEAD-YAP block: TEAD-YAP interaction inhibition; AID 1259422; 640,000 tested, 1.4% active; HEK-TIYL cells, TEAD-Gal4/YAP UAS-luciferase luminescence; inhibition, % at 9.12 µM; in the data active means inhibition above about 32%
FBW7 activator: activators of human E3 ligase FBW7; normalized activity (activation), % at 26.1 µM; AID 1259310; 650,000 tested, 0.13% active; Q969H0; AlphaScreen FBW7–phospho-cyclin E peptide binding, activator screen; in the data active means normalized activity above about 1.9%;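 further: purified mutant Fbw7 with reduced substrate affinity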
Target sequence (Q969H0 whole entry, looked up): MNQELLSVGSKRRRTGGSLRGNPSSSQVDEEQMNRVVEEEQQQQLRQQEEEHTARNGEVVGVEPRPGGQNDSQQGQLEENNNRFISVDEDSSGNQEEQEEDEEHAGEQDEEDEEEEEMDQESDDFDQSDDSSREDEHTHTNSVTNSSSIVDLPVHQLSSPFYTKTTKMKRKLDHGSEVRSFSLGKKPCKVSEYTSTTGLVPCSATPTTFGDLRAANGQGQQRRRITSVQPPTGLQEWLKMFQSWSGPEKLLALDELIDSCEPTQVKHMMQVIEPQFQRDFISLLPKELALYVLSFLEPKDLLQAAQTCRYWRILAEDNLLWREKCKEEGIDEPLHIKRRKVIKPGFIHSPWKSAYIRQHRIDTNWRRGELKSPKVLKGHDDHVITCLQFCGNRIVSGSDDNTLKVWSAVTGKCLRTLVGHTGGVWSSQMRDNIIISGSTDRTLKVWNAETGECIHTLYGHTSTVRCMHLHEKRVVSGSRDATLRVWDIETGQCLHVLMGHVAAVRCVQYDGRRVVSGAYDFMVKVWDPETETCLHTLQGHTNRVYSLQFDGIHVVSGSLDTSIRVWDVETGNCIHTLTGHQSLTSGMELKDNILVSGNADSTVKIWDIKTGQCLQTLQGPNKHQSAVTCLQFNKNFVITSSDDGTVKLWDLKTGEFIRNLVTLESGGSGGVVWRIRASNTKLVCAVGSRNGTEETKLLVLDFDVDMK
GPR151 activ: activates the human receptor GPR151; Q8TDV0; PathHunter beta-arrestin GPR151 cells, luminescence; activation, % at 11.2 µM; 650,000 tested, 1% active; AID 1508602; in the data active means activation above about 4.9%
A number is an active result; . = inactive; / = no result given. The list is not random: actives were taken first. Their share in the collection is about 3.4%.

SMILES	MITF inh	TEAD-YAP block	FBW7 activator	GPR151 activ
CS(=O)(=O)N(CC(=O)N1CCN(c2ccc(F)cc2)CC1)Cc1ccc(Cl)cc1	.	.	.	.
O=C(CCl)NCCSc1ccc(Cl)cc1	.	56.8	.	.
C=CCN1C(=O)N(c2ccc(C)cc2)C(=O)C1CC(=O)Nc1ccc(CC)cc1 (configuration not stated)	.	.	.	.
Cc1cc(C)c2nc(SCC(=O)Nc3cc(C(N)=O)cc(C(N)=O)c3)cc(C)c2c1	.	.	.	.
N=C1/C(=C/c2ccc([N+](=O)[O-])o2)C(=O)N=C2SC(c3ccco3)=NN12	91	.	.	.
c1ccc(-n2cnc3c(NC4CC4)nc(Nc4cccnc4)nc32)cc1	.	42	.	.
C=CCn1c(SCc2ccc(C)cc2)nc2c1c(=O)[nH]c(=O)n2C	.	.	.	.
O=c1cnnc(N/N=C/c2c(O)ccc3ccccc23)[nH]1	117	88	.	.
CCOC(=O)C1CCCN(Cc2cc(Cl)c3cccnc3c2O)C1 (configuration not stated)	.	.	.	.
COc1cc(/C=N/Nc2nnc(C(C)(C)C)c(=O)n2N)ccc1O	.	.	.	.
O=C(Cn1cnc2ccccc21)NCc1cccc(Oc2ccc(F)cc2)c1	.	62	.	.
OC1CCN(Cc2ccc3c(c2)OCO3)CC1	.	.	.	.
O=C(/C=C/c1ccc(F)cc1)N1CCc2ccccc21	.	56	.	.
O=C(O)CCCN1C(=O)CSC1=S	.	57.3	.	.
COc1ccc2c(c1)OCC(Cc1ccc(OC)c(OC)c1)C2=O (configuration not stated)	.	47.8	.	.
COc1ccc(C2C=C(c3ccc(Cl)cc3)Nc3ncnn32)cc1OC (configuration not stated)	.	.	.	.
O=C(Nc1ccccc1C1CC1(Cl)Cl)c1cccs1 (configuration not stated)	.	.	.	.
COc1ccc(C(NC(=O)C(C)C)c2ccc3cccnc3c2O)cc1 (configuration not stated)	50.6	74.6	.	.
COc1ccc(/C=C2\CN(C)C/C(=C\c3ccc(OC)cc3OC)C2=O)c(OC)c1	.	.	.	.
c1ccc(CN2CCC(Nc3nc(Nc4ccccc4)nc4c3ncn4C3CCCCC3)CC2)cc1	.	.	.	.
COC(=O)c1cc(Nc2ccc3c(c2)OCO3)c2cc(C)ccc2n1	.	.	.	.
CCS(=O)(=O)C1=NN2C(=N)/C(=C\c3ccc(Br)o3)C(=O)N=C2S1	78	.	.	.
Cc1ccc(NC(=O)c2nn3c(C(F)(F)F)cc(-c4cc(Br)cs4)nc3c2Br)cc1C	.	.	.	.
COc1cc2nc(CN(C)C3CCOC3)nc(N)c2cc1OC (configuration not stated)	.	.	.	.
Cc1ccccc1Oc1nc2c(C)cccn2c(=O)c1/C=C(\C#N)C(=O)NCC1CCCO1 (configuration not stated)	.	33.5	.	.
SMILES	MITF inh	TEAD-YAP block	FBW7 activator	GPR151 activ
CCN1C(=O)C2C(c3ccc(O)c(OC)c3)NC(C)(C(=O)OC)C2C1=O (configuration not stated)	.	45	.	.
COc1cccc(C2=CC(c3ccc(OC)c(OC)c3OC)n3ncnc3N2)c1 (configuration not stated)	.	.	.	.
COc1ccc(CC(=O)NC2CCN(CC(=O)Nc3cccc(C)c3C)CC2)cc1OC	.	.	.	.
COc1cc2nc(NCCCN3CCCCC3)n3nc(-c4cccnc4)nc3c2cc1OC	.	37	.	.
CC(=O)N1N=C(c2cccs2)CC1c1c(F)cccc1Cl (configuration not stated)	.	.	.	.
Cc1ccn2c(-c3csc(Nc4ccc(Cl)cc4)n3)c(C)nc2c1	.	55	.	.
COC(=O)c1ccccc1NC(=O)CN(C1CCCCC1)S(=O)(=O)c1ccc(C)cc1	.	.	.	.
O=C(O)c1ccc(C(=O)Nc2ccccc2S(=O)(=O)Nc2nccs2)cc1	.	.	3.7	.
CCOc1ccc(C(=O)NC(=S)Nc2ccccn2)cc1	.	86	.	.
Cc1ccc(NC(=O)c2ccc(NCc3ccc(F)cc3)c([N+](=O)[O-])c2)c(C)c1	.	.	.	.
N#CC1=C2SCC(O)(c3ccccc3)N2C(=O)CC1c1cccs1 (configuration not stated)	.	42	.	.
O=C(CCCN1C(=O)/C(=C\c2ccco2)SC1=S)Nc1ccc(O)cc1	.	.	.	.
COc1ccccc1NC(=S)c1ccccn1	.	.	.	.
O=c1c2cnn(-c3ccccc3)c2nc(-c2ccco2)n1-c1ccc(F)cc1	.	.	.	.
Cc1cc(C(=O)N2CCN(Cc3ccccc3)CC2)on1	.	.	1.9	.
NNC(=O)/C(=C/c1cccs1)NC(=O)c1ccccc1	.	46.6	.	.
Nc1ccc2oc(-c3cc(Cl)ccc3Br)nc2c1	.	48	.	.
COc1ccc2ccccc2c1/C=C1/SC(=Nc2ccccc2)NC1=O	.	44	.	.
O=C(N/N=C/c1ccc(O)cc1)c1cc(O)c(O)c(O)c1	59	.	.	.
COc1cc2c(C(=O)O)c(C)n(-c3ccccc3)c2c2ccccc12	.	.	.	.
COc1ccc(-c2csc(N(Cc3ccccc3)C(C)=O)n2)cc1	.	.	.	.
COc1ccc(C2C(C(=O)Nc3ccc4c(c3)OCO4)c3ccccc3C(=O)N2c2ccc(OC)cc2)cc1 (configuration not stated)	.	.	.	.
COc1cc(NC(=O)c2cccc([N+](=O)[O-])c2C)ccc1NC(=O)c1ccco1	.	.	.	.
CCCCOc1ccc(-c2nn(-c3ccccc3)cc2/C=c2\sc3nc(=O)c(Cc4ccccc4)nn3c2=O)cc1C	76	.	.	.
CCOc1ccc2ccccc2c1/C=C1/C(=O)NC(=S)N(Cc2ccco2)C1=O	77	.	.	.
SMILES	MITF inh	TEAD-YAP block	FBW7 activator	GPR151 activ
CCOc1ccc(NC(=O)C2=C(C)NC(=O)NC2c2cccc(Cl)c2)cc1 (configuration not stated)	.	.	.	.
CNc1nnc(Sc2cnn(-c3ccccc3)c(=O)c2Cl)s1	/	/	/	.
COc1ccc(CCNc2nc(NC3CCC(O)CC3)nc3c2ncn3-c2ccsc2)cc1 (configuration not stated)	.	48.4	.	.
O=[N+]([O-])c1ccc(CN2CCC(N3CCCCCC3)CC2)cc1	.	.	.	.
Cc1ccc2c(c1)NC(=O)C(Cl)(C(F)(F)F)O2 (configuration not stated)	.	.	.	.
Cc1nc2c(ccc3nc(NC(=O)c4ccco4)sc32)s1	.	50	.	.
c1ccc(CNc2cc(-c3ccncc3)nc(-c3ccccn3)n2)cc1	.	.	.	.
Cc1c(/C=N/NC(=O)CCc2ccc(S(=O)(=O)N3CCOCC3)cc2)cc(C#N)n1C	.	.	.	.
C=CCN(C)C(=O)c1cnc2sc(C)cn2c1=O	.	.	.	.
CCN(CC)C(=O)C1CCCN(c2nc3ncnc(Nc4ccc(N5CCOCC5)cc4)c3[nH]2)C1 (configuration not stated)	.	44	.	.
O=c1[nH]c(N2CCCCC2)nc2c1CCN(CC1CCC=CO1)C2 (configuration not stated)	.	.	.	.
COc1cc(CC(=O)OCC(=O)c2ccc3c(c2)OCCO3)cc(OC)c1OC	.	52	.	.
N#Cc1cc([N+](=O)[O-])ccc1Sc1nnnn1-c1ccccc1	.	46	.	.
CCOc1cc(N2CCOCC2)c(OCC)cc1NS(=O)(=O)c1ccc(F)c(F)c1	.	34.5	.	.
